SMARCA2 activ = SMARCA2 (BRM) function activators, primary screen, cell-based, luminescence, high throughput; MG213 cells, MMTV-luciferase reporter, dexamethasone, overnight; activation, % at 9.1 µM; hit rate 1% among 370,000; AID 652017, 2013; in the data active means activation above about 7.8%;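 further: 0% = vehicle wells and 100% = reference activator wells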
hcDAF12 agonist = H. contortus DAF-12 nuclear receptor activators, primary screen, cell-based, luminescence, HEK293, lit1-tk-luc reporter; hit rate 1.4% among 370,000; activation, % at 6.8 µM; HEK293 hcDAF-12 lit1-tk-luc reporter; 0% DMSO, 100% Δ7-dafachronic acid;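 active means activation above the mean of all tested compounds plus 3 SD, cut at about 5.5% in these data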;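 further: 100% = response to 3 µM Δ7-dafachronic acid high control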
DAX1 inh-1 = DAX1 (NR0B1) inhibitors on StAR promoter, primary screen, cell-based, luminescence, SF-1 (NR5A1), full-length DAX-1; HEK293T StAR-luciferase reporter, SF-1/DAX-1 repression relief; inhibition, % at 6.8 µM; hit rate 1.1% among 370,000;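 active means inhibition above the mean over all tested compounds plus 3 SD, cut at about 3.6% in these data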;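 further: 0% = DAX-1 cells with DMSO and 100% = cells lacking DAX-1 with DMSO; higher inhibition means more luminescence from relief of DAX-1 repression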
ssDAF-12 act = S. stercoralis DAF-12 nuclear receptor activators, primary screen, cell-based, luminescence, HEK293, GRIP1 co-expression, lit1-tk-luc; HEK293 ssDAF-12/GRIP1 lit1-tk-luc reporter; % of 3 µM dafachronic acid response; activation, % at 6.8 µM; Nuclear hormone receptor DAF-12 (Strongyloides stercoralis); hit rate 1% among 370,000;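 active means activation above the mean over all tested compounds plus 3 SD, cut at about 0.9% in these data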;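 further: 0% = DMSO-only wells and 100% = 3 µM delta7-dafachronic acid wells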
DAX1 inh-2 = DAX1 (NR0B1) inhibitors, primary screen, cell-based, HEK293, Gal4-DAX1, luciferase luminescence; Nuclear receptor subfamily 0 group B member 1 (Homo sapiens), P51843; HEK293 Gal4-DAX1 luciferase reporter; inhibition, % at 6.75 µM; hit rate 0.99% among 340,000;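 active means inhibition above the mean over all tested compounds plus 3 SD, cut at about 4.2% in these data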;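 further: 0% = DAX1-transfected cells with DMSO and 100% = empty-vector control cells with DMSO; inhibition shows as a rise in luminescence from relieved DAX1 repression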
Target sequence (P51843 207-470 limits assumed): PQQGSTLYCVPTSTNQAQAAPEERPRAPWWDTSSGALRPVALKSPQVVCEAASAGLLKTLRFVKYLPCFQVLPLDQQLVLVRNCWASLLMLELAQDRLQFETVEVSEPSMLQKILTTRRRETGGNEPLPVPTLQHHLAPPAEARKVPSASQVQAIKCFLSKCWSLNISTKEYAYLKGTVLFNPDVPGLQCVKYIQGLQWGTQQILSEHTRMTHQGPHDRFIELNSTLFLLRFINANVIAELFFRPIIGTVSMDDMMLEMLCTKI
hgDAF12 agonist = H. glycines DAF-12 receptor agonists, primary screen, cell-based, luminescence, HEK293, GAL4 fusion, UAS-luciferase | Nuclear hormone receptor DAF-12 (Heterodera glycines), GAL4 fusion | HEK293 GAL4-hgDAF12 UAS-luciferase reporter, agonist luminescence; normalized to butyrate control | activation, % at 6.8 µM | hit rate 1.8% among 370,000 | AID 687014, 2013;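 active means activation above a cutoff set at the mean of all screened compounds plus 3 SD, cut at about 10% in these data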;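 further: 0% = DMSO wells and 100% = sodium butyrate wells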
SMARCA2 act conf = SMARCA2 (BRM) function activators, confirmation, cell-based, luminescence, triplicate. shares compounds with SMARCA2 activ. MG213 cells, MMTV-luciferase with dexamethasone, overnight; MG213 cells expressing E1A, Rb sequestered; DMSO wells 0%, reference activator 100%. activation, % at 9.1 µM. hit rate 30% among 3,500;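 active means activation above its plate's cutoff, the mean activation of tested wells plus 3 SD, cut at about 7.9% in these data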
GAL4-VP16 Luc = GAL4-VP16 luciferase reporter activation, counter-screen for SMARCA2 (BRM) activator project, cell-based, pG5luc, luminescence, high throughput | shares compounds with SMARCA2 activ | HEK293 GAL4-VP16 pG5luc reporter; scaled: DMSO wells 0%, SAHA wells 100% | activation, % at 9.1 µM | hit rate 41% among 3,500 | AID 686939, 2013;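 active means activation above the solvent-only control well mean plus 3 SD, averaged across control plates, cut at about 5.2% in these data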
* marks the source's active call; other numbers are inactive results. An excerpt weighted towards active compounds, which were near 4.8% of everything screened.

COC(=O)C1(C(=O)OC)C[C@H](/C=C/c2ccccc2)N(Cc2ccccc2OC)[C@@H]1c1ccc(F)cc1 was read as SMARCA2 activ -3, hcDAF12 agonist 0, DAX1 inh-1 1, ssDAF-12 act -1 and hgDAF12 agonist 1.
O=c1c(-c2cccnc2)nc2ccccc2n1C(c1ccccn1)c1nc2ccccc2[nH]1 (stereo unspecified) was read as SMARCA2 activ -6, hcDAF12 agonist 1, DAX1 inh-1 0, ssDAF-12 act -1 and hgDAF12 agonist -1.
Screening CCCOc1ccc(-c2cnc(N)s2)cc1 returned SMARCA2 activ 13*, hcDAF12 agonist 0, DAX1 inh-1 3, ssDAF-12 act -1, DAX1 inh-2 0, hgDAF12 agonist 8, SMARCA2 act conf 7 and GAL4-VP16 Luc 10*.
`CSc1oc(-c2ccco2)nc1S(=O)(=O)c1ccc(C)cc1` gave SMARCA2 activ 9.2*, hcDAF12 agonist -3, DAX1 inh-1 0, ssDAF-12 act -1, DAX1 inh-2 0, hgDAF12 agonist -1, SMARCA2 act conf 0 and GAL4-VP16 Luc 1.
For Cc1ccc2nc(NC(=O)COC(=O)c3ccco3)sc2c1 the results were SMARCA2 activ 9.8*, hcDAF12 agonist 5.8*, DAX1 inh-1 2, ssDAF-12 act 0, DAX1 inh-2 1, hgDAF12 agonist 9, SMARCA2 act conf 8 and GAL4-VP16 Luc 2.
Screening O=C(NCc1ccc2c(c1)CCO2)Nc1ccccc1 returned SMARCA2 activ 8.7*, hcDAF12 agonist 0, DAX1 inh-1 2, ssDAF-12 act -1, DAX1 inh-2 3, hgDAF12 agonist 12*, SMARCA2 act conf 7 and GAL4-VP16 Luc 5.2*.
`CCOC(=O)C(=NO)C1=CSC2=NNC(C)(C)N12` gave SMARCA2 activ 9.2*, hcDAF12 agonist 0, DAX1 inh-1 -1, ssDAF-12 act -2, DAX1 inh-2 3, hgDAF12 agonist 1, SMARCA2 act conf -1 and GAL4-VP16 Luc 1.
Screening COc1cc(/C=N/NC(=S)Nc2cccc(S(=O)(=O)N(C)C)c2)ccc1O returned SMARCA2 activ 9.8*, hcDAF12 agonist -2, DAX1 inh-1 -1, ssDAF-12 act -1, DAX1 inh-2 1, hgDAF12 agonist -2, SMARCA2 act conf 2 and GAL4-VP16 Luc 5.8*.
Screening O=C(O)c1ccccc1NC(=O)c1cc2ccccc2oc1=O returned SMARCA2 activ 2, hcDAF12 agonist 2, DAX1 inh-1 1, ssDAF-12 act -1, DAX1 inh-2 1 and hgDAF12 agonist 2.
Screening CC(=O)c1ccc(NC(=O)c2ccn[nH]2)cc1 returned SMARCA2 activ 8.2*, hcDAF12 agonist 5, DAX1 inh-1 2, ssDAF-12 act 0, DAX1 inh-2 2, hgDAF12 agonist 8, SMARCA2 act conf 8.0* and GAL4-VP16 Luc 8.0*.
Screening COc1ccc(OC)c(S(=O)(=O)NCc2ccc(N3CCN(C)CC3)cc2)c1 returned SMARCA2 activ 0, hcDAF12 agonist 0, DAX1 inh-1 1, ssDAF-12 act -1, DAX1 inh-2 1 and hgDAF12 agonist 2.
Screening NS(=O)(=O)c1ccc(N=Nc2c(O)ccc3ccccc23)cc1 returned SMARCA2 activ 8.8*, hcDAF12 agonist -3, DAX1 inh-1 -2, ssDAF-12 act -3, DAX1 inh-2 -2, hgDAF12 agonist -4, SMARCA2 act conf 0 and GAL4-VP16 Luc 3.
For CC1CC(NC(=O)/C=C/C(=O)O)CC(C)(C)C1 (stereo unspecified) the results were SMARCA2 activ 10*, hcDAF12 agonist 0, DAX1 inh-1 1, ssDAF-12 act -1, DAX1 inh-2 0, hgDAF12 agonist -1, SMARCA2 act conf -2 and GAL4-VP16 Luc 1.
For COCCN(CCOC)C(=O)c1cc2sc3ccccc3c2s1 the results were SMARCA2 activ 1, hcDAF12 agonist 1, DAX1 inh-1 0, ssDAF-12 act -2, DAX1 inh-2 0 and hgDAF12 agonist 3.
`CN(Cc1ccccc1)S(=O)(=O)c1ccc2[nH]c(=O)ccc2c1` gave SMARCA2 activ 8.7*, hcDAF12 agonist -2, DAX1 inh-1 0, ssDAF-12 act -1, DAX1 inh-2 1, hgDAF12 agonist -1, SMARCA2 act conf -1 and GAL4-VP16 Luc 2.
For CCOC(=O)C1(C)CCN1C(=O)c1ccoc1 (stereo unspecified) the results were SMARCA2 activ -3, hcDAF12 agonist -1, DAX1 inh-1 1, ssDAF-12 act -2 and hgDAF12 agonist 3.
`CSc1nc(-c2ccco2)nn1C(=O)c1cccs1` gave SMARCA2 activ -1, hcDAF12 agonist -1, DAX1 inh-1 0, ssDAF-12 act -1, DAX1 inh-2 0 and hgDAF12 agonist 0.
For COC(=O)c1ccc2nc(-c3cccc(Cl)c3)c(Cc3ccccc3)n2c1 the results were SMARCA2 activ 2, hcDAF12 agonist 4, DAX1 inh-1 0, ssDAF-12 act 0 and hgDAF12 agonist 7.
Screening O=[N+]([O-])c1ccc(/C=N/NC2=NS(=O)(=O)c3ccccc32)cc1 returned SMARCA2 activ -1, hcDAF12 agonist 1, DAX1 inh-1 1, ssDAF-12 act -1, DAX1 inh-2 0 and hgDAF12 agonist -2.
For COC(=O)C1=C(C)NC(C)=C(C(=O)OC)C1c1ccc(N(C)C)cc1 the results were SMARCA2 activ 3, hcDAF12 agonist 0, DAX1 inh-1 0, ssDAF-12 act 0, DAX1 inh-2 0 and hgDAF12 agonist -2.
COc1ccc(C(=O)N/N=C/c2ccc(N3CCOCC3)s2)cc1OC was read as SMARCA2 activ 8.4*, hcDAF12 agonist 0, DAX1 inh-1 1, ssDAF-12 act -1, DAX1 inh-2 1, hgDAF12 agonist 2, SMARCA2 act conf -2 and GAL4-VP16 Luc -1.
For O=C(NNC(=O)C1CC2CCC1C2)c1sc2ccccc2c1Cl (stereo unspecified) the results were SMARCA2 activ 8.4*, hcDAF12 agonist 2, DAX1 inh-1 2, ssDAF-12 act 0, DAX1 inh-2 1, hgDAF12 agonist 13*, SMARCA2 act conf 5 and GAL4-VP16 Luc 5.

Bioassay records deposited in PubChem by The Scripps Research Institute Molecular Screening Center.
